Results reported in PubChem BioAssay (EPA / NIEHS).
Where “and” joins values, the source holds several entries; their conditions need not be identical. Equal values may be shown once. Some structures have more than one record in an assay (separate samples or runs), and their calls can disagree. Calls of active or inactive are those of the source. How the source made its calls: active means hit-call score of the fitted dose curve at least 0.9, where 1 is the maximum; inactive means score below 0.9.

Read-out: Interleukin-1 alpha (IL1a), IL1A (gene 3552)
Assay: BSK_LPS_IL1a: BioMAP Diversity Plus: LPS Assay for Interleukin-1 alpha (IL1a) Biomarker Activity (AID 2283080)
Details: primary human HUVEC with PBMC; actives raise or lower the signal
In short: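 Readout is IL-1a level by ELISA, 24 h post-dose, fitted as gain or loss relative to DMSO. System: LPS-activated human primary co-culture of vascular endothelium and peripheral blood mononuclear cells, with parallel SRB total-protein cytotoxicity.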
With C=CC(=O)OCC(F)(F)C(F)F the AC50 was 40 µM (active) and 35.4 µM (active).
With COP(=O)(O)OC the outcome was “inactive”.
With O=C(O)C(F)(F)C(F)(F)C(=O)O the outcome was “inactive”.
For O=C(O)C=CC(F)(C(F)(F)F)C(F)(F)F, the outcome was “inactive”.
In the case of O=C(O)C(F)(F)OC(F)(F)C(F)(F)OC(F)(F)F, the outcome is reported as “inactive”.
For COP(N)(=S)OC, the outcome was “inactive”.
For CCCCN(CCCC)SN(C)C(=O)Oc1cccc2c1OC(C)(C)C2, the AC50 was 29.8 µM (active).
For FC(F)(F)C(F)(C(F)(F)F)C(F)(F)C(F)(F)CC1CO1 (configuration not stated), the outcome was “inactive”.
With CCOP(=S)(OCC)SCS(=O)(=O)CC the outcome was “inactive”.
For CC(C)Nc1ccc(Nc2ccccc2)cc1, the AC50 was 9.74 µM (active).
For CC(O)C(F)(F)C(F)(F)F (configuration not stated), the outcome was “inactive”.
For CCN(CC)c1ccccc1, the outcome was “inactive”.
With O=C(O)C(F)(OC(F)(F)C(F)(F)C(F)(F)F)C(F)(F)F (configuration not stated) the outcome was “inactive”.
With ClC(Cl)c1ccccc1 the outcome was “inactive”.
In the case of Cc1ccc2c(c1N)C(=O)c1ccccc1C2=O, the outcome is reported as “inactive”.
For O=S1(=O)OCC2C(CO1)C1(Cl)C(Cl)=C(Cl)C2(Cl)C1(Cl)Cl (configuration not stated), the outcome was “inactive”.
In the case of O=P(Oc1ccccc1)(Oc1ccccc1)Oc1ccccc1, the outcome is reported as “inactive”.
In the case of OCC(F)(F)OC(F)(F)C(F)(F)OC(F)(F)C(F)(F)OC(F)(F)F, the AC50 is reported as 55.1 µM (active) and the outcome is reported as “inactive”.
With OCC(F)(F)OC(F)(F)C(F)(F)OC(F)(F)C(F)(F)OC(F)(F)CO the outcome was “inactive”.
With [N-]=[N+]=[N-] the outcome was “inactive”.
In the case of CSC(C)(C)C=NO, the outcome is reported as “inactive”.
For CCCCC(CC)COP(=O)(Oc1ccccc1)Oc1ccccc1 (configuration not stated), the AC50 was 20 µM (active).
In the case of CCCCc1ccccc1, the outcome is reported as “inactive”.
For CCOP(=S)(NC(C)C)Oc1ccccc1C(=O)OC(C)C (configuration not stated), the outcome was “inactive”.
In the case of CCCN(CCC)c1c([N+](=O)[O-])cc(C(C)C)cc1[N+](=O)[O-], the AC50 is reported as 31.5 µM (active).
In the case of CCCCC(CC)COC(=O)c1c(Br)c(Br)c(Br)c(Br)c1C(=O)OCC(CC)CCCC (configuration not stated), the outcome is reported as “inactive”.
With CC(Cl)CN(C)C (configuration not stated) the outcome was “inactive”.
In the case of COC(=O)C(F)(F)C(F)(F)OC(F)(C(F)(F)F)C(F)(F)OC(F)=C(F)F (configuration not stated), the outcome is reported as “inactive”.

Read-out: Monocyte Chemoattractant Protein-1 (MCP1), CCL2 (gene 6347)
Assay: BSK_LPS_MCP1: BioMAP Diversity Plus: LPS Assay for Monocyte Chemoattractant Protein-1 (MCP1) Biomarker Activity (AID 2283081);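 on AC50: co-culture stimulated with LPS; secreted MCP-1 protein quantified by ELISA in culture supernatant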
Details: primary human HUVEC with PBMC; actives raise or lower the signal
In short: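 Secreted MCP-1 read by ELISA at 24 h post-dosing in an LPS-activated co-culture of endothelial cells with peripheral blood mononuclear cells. Fits run in both directions, DMSO as baseline; parallel SRB staining tracks overt cytotoxicity.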
For C=CC(=O)OCC(F)(F)C(F)F, the AC50 was 20.8 µM (active) and the outcome was “inactive”.
In the case of COP(=O)(O)OC, the outcome is reported as “inactive”.
With O=C(O)C(F)(F)C(F)(F)C(=O)O the outcome was “inactive”.
For O=C(O)C=CC(F)(C(F)(F)F)C(F)(F)F, the outcome was “inactive”.
With O=C(O)C(F)(F)OC(F)(F)C(F)(F)OC(F)(F)F the outcome was “inactive”.
With COP(N)(=S)OC the outcome was “inactive”.
In the case of CCCCN(CCCC)SN(C)C(=O)Oc1cccc2c1OC(C)(C)C2, the AC50 is reported as 30.9 µM (active).
In the case of FC(F)(F)C(F)(C(F)(F)F)C(F)(F)C(F)(F)CC1CO1 (configuration not stated), the outcome is reported as “inactive”.
With CCOP(=S)(OCC)SCS(=O)(=O)CC the outcome was “inactive”.
In the case of CC(C)Nc1ccc(Nc2ccccc2)cc1, the AC50 is reported as 10.1 µM (active).
For CC(O)C(F)(F)C(F)(F)F (configuration not stated), the outcome was “inactive”.
In the case of CCN(CC)c1ccccc1, the outcome is reported as “inactive”.
For O=C(O)C(F)(OC(F)(F)C(F)(F)C(F)(F)F)C(F)(F)F (configuration not stated), the outcome was “inactive”.
With ClC(Cl)c1ccccc1 the outcome was “inactive”.
In the case of Cc1ccc2c(c1N)C(=O)c1ccccc1C2=O, the outcome is reported as “inactive”.
With O=S1(=O)OCC2C(CO1)C1(Cl)C(Cl)=C(Cl)C2(Cl)C1(Cl)Cl (configuration not stated) the AC50 was 10.5 µM (active).
With O=P(Oc1ccccc1)(Oc1ccccc1)Oc1ccccc1 the AC50 was 30 µM (active).
For OCC(F)(F)OC(F)(F)C(F)(F)OC(F)(F)C(F)(F)OC(F)(F)F, the AC50 was 52.2 µM (active) and the outcome was “inactive”.
In the case of OCC(F)(F)OC(F)(F)C(F)(F)OC(F)(F)C(F)(F)OC(F)(F)CO, the outcome is reported as “inactive”.
For [N-]=[N+]=[N-], the outcome was “inactive”.
For CSC(C)(C)C=NO, the outcome was “inactive”.
For CCCCC(CC)COP(=O)(Oc1ccccc1)Oc1ccccc1 (configuration not stated), the AC50 was 7.43 µM (active).
In the case of CCCCc1ccccc1, the outcome is reported as “inactive”.
For CCOP(=S)(NC(C)C)Oc1ccccc1C(=O)OC(C)C (configuration not stated), the outcome was “inactive”.
For CCCN(CCC)c1c([N+](=O)[O-])cc(C(C)C)cc1[N+](=O)[O-], the AC50 was 31.3 µM (active).
For CCCCC(CC)COC(=O)c1c(Br)c(Br)c(Br)c(Br)c1C(=O)OCC(CC)CCCC (configuration not stated), the outcome was “inactive”.
With CC(Cl)CN(C)C (configuration not stated) the outcome was “inactive”.
For COC(=O)C(F)(F)C(F)(F)OC(F)(C(F)(F)F)C(F)(F)OC(F)=C(F)F (configuration not stated), the outcome was “inactive”.

Read-out: not listed separately
Assay: BSK_LPS_PGE2: BioMAP Diversity Plus: LPS Assay for Prostaglandin E2 (PGE2) Biomarker Activity (AID 2283082);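 on AC50: secreted prostaglandin E2 measured by ELISA in LPS-stimulated co-culture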
Details: primary human HUVEC with PBMC; actives raise or lower the signal
In short: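 Primary human endothelial cells and blood mononuclear cells, co-cultured with LPS, receive test chemical; PGE2 ELISA follows at 24 h, with SRB-stained parallel cultures flagging cytotoxicity.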
With C=CC(=O)OCC(F)(F)C(F)F the AC50 was 39.4 µM (active) and 31.6 µM (active).
In the case of COP(=O)(O)OC, the outcome is reported as “inactive”.
For O=C(O)C(F)(F)C(F)(F)C(=O)O, the outcome was “inactive”.
With O=C(O)C=CC(F)(C(F)(F)F)C(F)(F)F the outcome was “inactive”.
With O=C(O)C(F)(F)OC(F)(F)C(F)(F)OC(F)(F)F the outcome was “inactive”.
For COP(N)(=S)OC, the outcome was “inactive”.
With CCCCN(CCCC)SN(C)C(=O)Oc1cccc2c1OC(C)(C)C2 the outcome was “inactive”.
With FC(F)(F)C(F)(C(F)(F)F)C(F)(F)C(F)(F)CC1CO1 (configuration not stated) the outcome was “inactive”.
In the case of CCOP(=S)(OCC)SCS(=O)(=O)CC, the outcome is reported as “inactive”.
With CC(C)Nc1ccc(Nc2ccccc2)cc1 the AC50 was 16.6 nM (active).
With CC(O)C(F)(F)C(F)(F)F (configuration not stated) the outcome was “inactive”.
With CCN(CC)c1ccccc1 the outcome was “inactive”.
For O=C(O)C(F)(OC(F)(F)C(F)(F)C(F)(F)F)C(F)(F)F (configuration not stated), the outcome was “inactive”.
For ClC(Cl)c1ccccc1, the outcome was “inactive”.
In the case of Cc1ccc2c(c1N)C(=O)c1ccccc1C2=O, the outcome is reported as “inactive”.
With O=S1(=O)OCC2C(CO1)C1(Cl)C(Cl)=C(Cl)C2(Cl)C1(Cl)Cl (configuration not stated) the outcome was “inactive”.
In the case of O=P(Oc1ccccc1)(Oc1ccccc1)Oc1ccccc1, the outcome is reported as “inactive”.
With OCC(F)(F)OC(F)(F)C(F)(F)OC(F)(F)C(F)(F)OC(F)(F)F the AC50 was 30 µM (active) and 46.8 µM (active).
With OCC(F)(F)OC(F)(F)C(F)(F)OC(F)(F)C(F)(F)OC(F)(F)CO the outcome was “inactive”.
With [N-]=[N+]=[N-] the outcome was “inactive”.
For CSC(C)(C)C=NO, the outcome was “inactive”.
In the case of CCCCC(CC)COP(=O)(Oc1ccccc1)Oc1ccccc1 (configuration not stated), the outcome is reported as “inactive”.
For CCCCc1ccccc1, the outcome was “inactive”.
In the case of CCOP(=S)(NC(C)C)Oc1ccccc1C(=O)OC(C)C (configuration not stated), the outcome is reported as “inactive”.
With CCCN(CCC)c1c([N+](=O)[O-])cc(C(C)C)cc1[N+](=O)[O-] the outcome was “inactive”.
In the case of CCCCC(CC)COC(=O)c1c(Br)c(Br)c(Br)c(Br)c1C(=O)OCC(CC)CCCC (configuration not stated), the outcome is reported as “inactive”.
For CC(Cl)CN(C)C (configuration not stated), the outcome was “inactive”.
With COC(=O)C(F)(F)C(F)(F)OC(F)(C(F)(F)F)C(F)(F)OC(F)=C(F)F (configuration not stated) the outcome was “inactive”.
